# PubChem BioAssay AID1159580 (chemical genetic matrix, 2015)
# About 2,000 (36%) of roughly 5,500 compounds were called active. Inconclusive results (about 18%) are left out. Some of the results follow. Unmarked numbers belong to inactive results. No stated cut-off is given here; in the data, active means normalized growth mostly below about 0.91 (no sharp cut-off); inconclusive means no clear call, values can overlap the other calls; inactive means mostly above about 0.92.
# Test: chemical genetic growth profiling, strain panel (AID 1159580);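 further: tested at 20 µM; growth read once vehicle control cultures reached saturation at 30 °C; 1 = growth at the plate median or of vehicle wells; lower values mean less growth of the strain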
# Settings: growth OD
structure (smiles),measurement,setting,value
CCC(=O)O[C@H]1CCC2C3CCC4=CC(=O)CC[C@]4(C)C3CC[C@@]21C (some centres not stated),normalized growth,"S. cerevisiae deletion strains, locus YJR066W, strain TOR1, active compounds read low",0.884
same,normalized growth,"S. cerevisiae deletion strains, locus YKL009W, strain mrt4, active compounds read low",0.974
same,normalized growth,"S. cerevisiae deletion strains, locus YKL068W, active compounds read low",0.972
same,normalized growth,"S. cerevisiae deletion strains, locus YKL085W, strain MDH1 (second series), active compounds read low",0.901 (active)
same,normalized growth,"S. cerevisiae deletion strains, locus YKL085W, strain MDH1, active compounds read low",0.901 (active)
same,normalized growth,"S. cerevisiae deletion strains, locus YKL160W, strain elf1, active compounds read low",0.882 (active)
same,normalized growth,"S. cerevisiae deletion strains, locus YKR001C, strain vps1, active compounds read low",0.861 (active)
same,normalized growth,"S. cerevisiae deletion strains, locus YKR026C, strain gcn3, active compounds read low",0.96
same,normalized growth,"S. cerevisiae deletion strains, locus YKR091W, strain srl3, active compounds read low",0.948
same,normalized growth,"S. cerevisiae deletion strains, locus YLL001W, strain dnm1, active compounds read low",0.989
same,normalized growth,"S. cerevisiae deletion strains, locus YLL026W, active compounds read low",0.971
same,normalized growth,"S. cerevisiae deletion strains, locus YLL041C, strain sdh2, active compounds read low",0.957
same,normalized growth,"S. cerevisiae deletion strains, locus YLR027C, strain aat2, active compounds read low",0.93
same,normalized growth,"S. cerevisiae deletion strains, locus YLR039C, strain RIC1, active compounds read low",0.653 (active)
same,normalized growth,"S. cerevisiae deletion strains, locus YLR058C, strain SHM2, active compounds read low",0.956
same,normalized growth,"S. cerevisiae deletion strains, locus YLR102C, strain apc9, active compounds read low",0.99
same,normalized growth,"S. cerevisiae deletion strains, locus YLR113W, strain HOG1, active compounds read low",0.941
same,normalized growth,"S. cerevisiae deletion strains, locus YLR221C, strain rsa3, active compounds read low",0.925
same,normalized growth,"S. cerevisiae deletion strains, locus YLR258W, strain gsy2, active compounds read low",0.899 (active)
same,normalized growth,"S. cerevisiae deletion strains, locus YLR262C, strain YPT6 (second series), active compounds read low",0.671 (active)
same,normalized growth,"S. cerevisiae deletion strains, locus YLR262C, strain YPT6, active compounds read low",0.633
same,normalized growth,"S. cerevisiae deletion strains, locus YLR268W, strain sec22, active compounds read low",0.934
same,normalized growth,"S. cerevisiae deletion strains, locus YLR320W, strain mms22, active compounds read low",0.83 (active)
same,normalized growth,"S. cerevisiae deletion strains, locus YLR330W, strain CHS5, active compounds read low",0.821 (active)
same,normalized growth,"S. cerevisiae deletion strains, locus YLR342W, strain FKS1 (second series), active compounds read low",0.745 (active)
same,normalized growth,"S. cerevisiae deletion strains, locus YLR342W, strain FKS1, active compounds read low",0.779 (active)
same,normalized growth,"S. cerevisiae deletion strains, locus YLR357W, strain rsc2, active compounds read low",0.944
same,normalized growth,"S. cerevisiae deletion strains, locus YLR370C, strain arc18, active compounds read low",0.955
same,normalized growth,"S. cerevisiae deletion strains, locus YLR371W, strain rom2, active compounds read low",0.783 (active)
same,normalized growth,"S. cerevisiae deletion strains, locus YLR384C, strain iki3, active compounds read low",0.969
same,normalized growth,"S. cerevisiae deletion strains, locus YLR418C, strain cdc73, active compounds read low",0.672 (active)
same,normalized growth,"S. cerevisiae deletion strains, locus YML016C, strain PPZ1, active compounds read low",0.982
same,normalized growth,"S. cerevisiae deletion strains, locus YML032C, strain rad52, active compounds read low",0.889 (active)
same,normalized growth,"S. cerevisiae deletion strains, locus YML120C, strain ndi1, active compounds read low",0.952
same,normalized growth,"S. cerevisiae deletion strains, locus YML124C, strain tub3, active compounds read low",0.972
same,normalized growth,"S. cerevisiae deletion strains, locus YMR058W, strain fet3, active compounds read low",0.916
same,normalized growth,"S. cerevisiae deletion strains, locus YMR078C, strain ctf18, active compounds read low",0.978
same,normalized growth,"S. cerevisiae deletion strains, locus YMR125W, strain sto1, active compounds read low",0.913
same,normalized growth,"S. cerevisiae deletion strains, locus YMR129W, active compounds read low",0.942
same,normalized growth,"S. cerevisiae deletion strains, locus YMR205C, strain PFK2, active compounds read low",0.785 (active)
same,normalized growth,"S. cerevisiae deletion strains, locus YMR223W, strain ubp8, active compounds read low",0.888 (active)
same,normalized growth,"S. cerevisiae deletion strains, locus YMR231W, strain pep5, active compounds read low",0.957
same,normalized growth,"S. cerevisiae deletion strains, locus YMR263W, strain SAP30, active compounds read low",0.963
same,normalized growth,"S. cerevisiae deletion strains, locus YMR307W, strain GAS1, active compounds read low",0.917
same,normalized growth,"S. cerevisiae deletion strains, locus YNL067W, strain RPL9B, active compounds read low",0.985
same,normalized growth,"S. cerevisiae deletion strains, locus YNL071W, strain lat1, active compounds read low",0.719 (active)
same,normalized growth,"S. cerevisiae deletion strains, locus YNL183C, strain NPR1, active compounds read low",0.89
same,normalized growth,"S. cerevisiae deletion strains, locus YNL233W, strain BNI4, active compounds read low",0.803 (active)
same,normalized growth,"S. cerevisiae deletion strains, locus YNL248C, strain rpa49, active compounds read low",0.86 (active)
same,normalized growth,"S. cerevisiae deletion strains, locus YNL250W, strain rad50, active compounds read low",1
same,normalized growth,"S. cerevisiae deletion strains, locus YNL271C, strain bni1, active compounds read low",0.963
same,normalized growth,"S. cerevisiae deletion strains, locus YNL298W, strain CLA4, active compounds read low",0.949
same,normalized growth,"S. cerevisiae deletion strains, locus YNL307C, strain MCK1, active compounds read low",0.679 (active)
same,normalized growth,"S. cerevisiae deletion strains, locus YNL322C, strain KRE1 (second series), active compounds read low",0.952
same,normalized growth,"S. cerevisiae deletion strains, locus YNL322C, strain KRE1, active compounds read low",0.958
same,normalized growth,"S. cerevisiae deletion strains, locus YNR049C, strain mso1, active compounds read low",0.932
same,normalized growth,"S. cerevisiae deletion strains, locus YNR052C, strain pop2, active compounds read low",0.924
same,normalized growth,"S. cerevisiae deletion strains, locus YOL006C, strain TOP1, active compounds read low",0.74
same,normalized growth,"S. cerevisiae deletion strains, locus YOL012C, strain htz1",0.608
same,normalized growth,"S. cerevisiae deletion strains, locus YOL147C, strain pex11, active compounds read low",0.967
same,normalized growth,"S. cerevisiae deletion strains, locus YOR001W, strain rrp6, active compounds read low",0.971
same,normalized growth,"S. cerevisiae deletion strains, locus YOR061W, strain CKA2, active compounds read low",0.971
same,normalized growth,"S. cerevisiae deletion strains, locus YOR069W, strain VPS5, active compounds read low",0.976
same,normalized growth,"S. cerevisiae deletion strains, locus YOR070C, strain gyp1, active compounds read low",0.944
same,normalized growth,"S. cerevisiae deletion strains, locus YOR080W, strain dia2, active compounds read low",0.941
same,normalized growth,"S. cerevisiae deletion strains, locus YOR083W, strain WHI5, active compounds read low",0.796 (active)
same,normalized growth,"S. cerevisiae deletion strains, locus YOR106W, strain vam3, active compounds read low",0.837 (active)
same,normalized growth,"S. cerevisiae deletion strains, locus YOR136W, strain idh2, active compounds read low",0.965
same,normalized growth,"S. cerevisiae deletion strains, locus YOR144C, strain elg1, active compounds read low",0.968
same,normalized growth,"S. cerevisiae deletion strains, locus YOR184W, strain ser1, active compounds read low",0.523 (active)
same,normalized growth,"S. cerevisiae deletion strains, locus YOR231W, strain MKK1, active compounds read low",0.988
same,normalized growth,"S. cerevisiae deletion strains, locus YOR265W, strain rbl2, active compounds read low",0.946
same,normalized growth,"S. cerevisiae deletion strains, locus YOR270C, strain vph1, active compounds read low",0.653 (active)
same,normalized growth,"S. cerevisiae deletion strains, locus YOR290C, strain snf2, active compounds read low",0.892
same,normalized growth,"S. cerevisiae deletion strains, locus YOR316C, strain cot1, active compounds read low",0.987
same,normalized growth,"S. cerevisiae deletion strains, locus YPL051W, strain arl3, active compounds read low",0.89 (active)
same,normalized growth,"S. cerevisiae deletion strains, locus YPL055C, strain LGE1, active compounds read low",0.794
same,normalized growth,"S. cerevisiae deletion strains, locus YPL078C, strain atp4, active compounds read low",0.869 (active)
same,normalized growth,"S. cerevisiae deletion strains, locus YPL106C, strain sse1, active compounds read low",0.906
same,normalized growth,"S. cerevisiae deletion strains, locus YPL240C, strain hsp82, active compounds read low",0.978
same,normalized growth,"S. cerevisiae deletion strains, locus YPL256C, strain CLN2, active compounds read low",0.982
same,normalized growth,"S. cerevisiae deletion strains, locus YPR119W, strain clb2, active compounds read low",0.981
same,normalized growth,"S. cerevisiae deletion strains, locus YPR141C, strain kar3, active compounds read low",0.976
same,normalized growth,"S. cerevisiae deletion strains, locus YPR163C, strain tif3, active compounds read low",0.933
same,normalized growth,"S. cerevisiae deletion strains, locus YPR167C, strain met16, active compounds read low",0.971
same,normalized growth,"S. cerevisiae deletion strains, strain wtn01, active compounds read low",0.924
same,normalized growth,"S. cerevisiae strains, strain wild type, active compounds read low",0.944
